# Screening data: PubChem, National Center for Advancing Translational Sciences (NCATS)
# HPGD block – blocks human HPGD enzyme activity; P15428; purified HPGD, NADH fluorescence kinetic, PGE2 substrate; Potency, µM, inactives show top-dose activity change, negative = inhibition, usual class: inhibitors; 150,000 compounds, 4.3% hits; AID 894; active means well fitted inhibition curve with a large enough effect, not every such curve was filed as active; inconclusive means small, poorly fitted or top-dose-only effect, or another doubt; inactive means no such curve, though single readings can be large or run the other way; further: potency means the concentration at half of the fitted maximal effect; on the % scale 0 is the no-effect control and ±100 the full control effect
# Target sequence (P15428 whole entry, looked up): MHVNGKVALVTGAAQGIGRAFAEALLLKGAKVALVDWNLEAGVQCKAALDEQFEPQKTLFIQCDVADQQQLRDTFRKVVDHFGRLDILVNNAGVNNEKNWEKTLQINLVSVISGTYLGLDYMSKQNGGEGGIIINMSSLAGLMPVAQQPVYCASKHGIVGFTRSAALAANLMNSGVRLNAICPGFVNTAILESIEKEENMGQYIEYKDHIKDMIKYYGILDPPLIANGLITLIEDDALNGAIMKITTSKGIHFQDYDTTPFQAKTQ
#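 NADH formation kinetics: reaction with 30 uM PGE2 and 1 mM NAD+ (final), 20 nM enzyme, Tris-HCl pH 8 with Tween 20, after 15 min compound preincubation at room temperature. Fluorescence change, last versus first of five reads.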
# HTT ATP protect – Huntington cell model cytoprotection by ATP luminescence | PC12 HTT-Q103 induced, cytoprotection, ATP luminescence, 40 h | Potency, µM (doses to about 56.4 µM), without a hit: cytoprotection (ATP increase), most hits filed as activators | 230,000 compounds, 0.14% hits; further: potency means the concentration at half of the fitted maximal effect; % of control where 0% means no effect; nearly all actives have a fitted effect of over 45% in size
#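 ATP quantification (ATPlite) reports survival of PC12 cells in which tebufenozide, 100 nM final, switches on Htt exon 1 with 103 glutamines linked to GFP; compounds are titrated.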
# ALDH1A1 block – ALDH1A1 (human) enzyme inhibition; P00352; Purified ALDH1A1, NADH fluorescence, propionaldehyde substrate; Potency, µM (top dose mostly 75.3 µM), without a hit: top-dose activity, negative = inhibition, most hits filed as inhibitors; 220,000 compounds, 7.3% hits; AID 1030; active means well fitted inhibition curve with a large enough effect, not every such curve was filed as active; inconclusive means small, poorly fitted or top-dose-only effect, or another doubt; inactive means no such curve, though single readings can be large or run the other way;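 further: potency means the concentration at half of the fitted maximal effect; plate controls were no enzyme wells and a reference inhibitor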
# Target sequence (P00352 whole entry, looked up): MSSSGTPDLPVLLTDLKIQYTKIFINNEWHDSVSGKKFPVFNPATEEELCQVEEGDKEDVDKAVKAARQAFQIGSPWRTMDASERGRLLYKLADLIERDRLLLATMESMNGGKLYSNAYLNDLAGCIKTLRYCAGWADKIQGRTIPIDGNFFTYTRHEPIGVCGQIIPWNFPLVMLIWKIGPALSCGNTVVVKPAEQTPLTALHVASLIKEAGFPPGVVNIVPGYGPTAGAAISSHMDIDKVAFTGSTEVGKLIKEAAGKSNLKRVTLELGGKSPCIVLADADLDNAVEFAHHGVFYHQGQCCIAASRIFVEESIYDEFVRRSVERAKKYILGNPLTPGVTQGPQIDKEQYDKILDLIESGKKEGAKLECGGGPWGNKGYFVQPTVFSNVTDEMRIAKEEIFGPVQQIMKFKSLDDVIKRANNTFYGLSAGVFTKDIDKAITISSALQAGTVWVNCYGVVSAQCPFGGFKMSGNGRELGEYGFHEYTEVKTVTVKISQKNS
# HttQ103 aggreg – reduces HttQ103-GFP aggregates in PC12 cells. PC12 HttQ103-GFP aggregates, Acumen cytometry, 40 h. 220,000 compounds, 1.1% hits. Potency, µM (top dose mostly 46.1 µM), without a hit: at the highest dose activity change, negative = inhibition, most hits filed as inhibitors; further: potency means the concentration at half of the fitted maximal effect; on the % scale 0 is the no-effect control and ±100 the full control effect; nearly all actives have a fitted effect of over 60% in size
#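 Inducible Q103 Huntingtin exon 1–GFP PC12 line, 1500 cells/well in phenol red free DMEM with 5% equine and 5% calf serum. Tebufenozide 100 nM induced expression; compounds titrated; aggregates quantified by cytometry.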
# CBFb RUNX1 block – inhibitors of human CBF-beta and RUNX1 interaction | Q01196+Q13951 | AlphaScreen CBFb-His/RUNX1-biotin binding, biochemical | 230,000 tested, under 10 active | Potency, µM (series often up to 59.8 µM), for the others: at the highest dose activity, negative = inhibition, most hits filed as inhibitors; further: % of control where 0% means no effect
#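 CBF-beta (His) and RUNX1 (biotin), 30 nM each; 20 min preassociation; + compound, 15 min; + beads 50 ng each (Ni, streptavidin), 90 min; RT; AlphaScreen read.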
# KDM4E inh – JMJD2E (human) inhibition. JMJD2E catalytic domain, FDH-coupled NADH fluorescence (FDH is formaldehyde dehydrogenase). Potency, µM (top dose mostly 57.1 µM), inactives show top-dose activity change, negative = inhibition, hits mostly inhibitors. 230,000 compounds, 1.6% hits. AID 2147; active means well fitted inhibition curve with a large enough effect, not every such curve was filed as active; inconclusive means small, poorly fitted or top-dose-only effect, or another doubt; inactive means no such curve, though single readings can be large or run the other way;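 further: potency means the concentration at half of the fitted maximal effect; 0% = wells with enzyme and -100% = buffer wells without enzyme; nearly all actives have a fitted effect of over 50% in size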
# * marks the source's active call; other numbers are inactive results; ? = inconclusive; · = not tested or not shown; ! = a repeat was not active; [ ] = another dose, or the depositor's remark. Shown are actives, neighbours in structure and some others; about 9.8% of the full set was active somewhere. Unless noted, the call rests on the fitted dose curve; in most records, active means well fitted curve in the direction sought with a large enough effect; inconclusive means small, poorly fitted or top-dose-only effect, or another doubt; inactive means no such curve, though single readings can be large; an effect the other way counts as inactive or inconclusive.
SMILES,HPGD block,HTT ATP protect,ALDH1A1 block,HttQ103 aggreg,CBFb RUNX1 block,KDM4E inh
COc1ccccc1C(=O)Nc1nsc(-c2ccccc2)n1,·,-11%[10 µM],·,23%[9.22 µM],1%,3%
CC1CCCCN1C(=O)CSc1nc(C2CC2)nc2c1cnn2-c1ccccc1 (stereo unspecified),?,23%[10 µM],11µM*,?,0%,?
COc1cc(C(=O)NC(=S)Nc2nccs2)cc(OC)c1OC,·,-25%,?,1%,-3%,-2%
COc1ccc(C(=O)OCC(=O)c2cc(OC)ccc2OC)c(OC)c1,-12%,-11%[10 µM],-10%,17%,3%,-12%
Clc1ccc(Cl)c(-c2nn3c(Cn4cnc5ccccc54)nnc3s2)c1,·,-4%[0.074 µM],·,·,·,·
CCN(Cc1cnn(C)c1)C(=O)c1ccc(OC2CCN(S(=O)(=O)N(C)C)CC2)cc1,·,-14%[10 µM],20%,2%[9.22 µM],0%,1%
CCc1ccc(C(=O)NNC(=O)OC)cc1,·,-32%,?,6%,-2%,0%
C/C(Cl)=C\Cn1c(O)c(N=NC(N)=S)c2ccccc21,·,-45%[10 µM],1µM*,-20%[9.22 µM],-29%,13%
CC(=O)c1ccc(NS(=O)(=O)Cc2ccccc2)cc1,25µM*,2%,-4%,-4%[9.22 µM],5%,0%
O=C(Nc1cccnc1)c1ccccc1F,-9%,-3%,9%,-5%,1%,7%
O=C(NC(c1ccc(Cl)cc1)c1cc(Cl)c2cccnc2c1O)c1cccnc1 (stereo unspecified),-15%,-71%[10 µM],-4%,8.9µM*,1%,1%
COc1ccccc1NC(=O)CN1CCN(CC(=O)Nc2ccc(F)cc2)CC1,-19%,20%,25µM*,24%,3%,3%
C=C(C)C1CCC(C)=C1CC(C)(C)/C=N\n1cnnc1 (stereo unspecified),-14%,11%,22µM*,?,8%,2%
Cc1ccc(NC2Nc3cc(C)nn3S2)c(C)c1 (stereo unspecified),·,-16%,?,-15%,-3%,-6%
Nn1c(SCc2csc(-c3ccccc3)n2)nnc1-c1cccs1,?,25%[10 µM],?,9%,8%,?
Cc1cc(OCC(=O)Nc2ccncc2)ccc1[N+](=O)[O-],·,·,10µM*,9%,9%,-9%
O=C(CSCc1ccco1)c1ccc(Cl)s1,20µM*,-1%,?,16%,-9%,-7%
CNc1ccc(S(=O)(=O)NCC(=O)OCC(=O)Nc2cccc(Cl)c2Cl)cc1[N+](=O)[O-],-16%,·,?,-29%,-9%,9%
CCCn1c(N)c(N(CCOC)C(=O)/C=C/c2ccc(C(=O)OC)cc2)c(=O)[nH]c1=O,·,0%[10 µM],?,5%,6%,-15%
O=c1c(O)c(-c2ccc(O)cc2)oc2cc(O)cc(O)c12,28µM*!,?,-6%[20.9 µM],·,-10%[21.7 µM],?
Cc1ccccc1-c1nc(NCc2cccnc2)c2ccccc2n1,-24%,4%,22µM*,·,·,?
CCOc1ccccc1C1C(C(N)=O)=C(C)Nc2nc(-c3cccc(C)c3)nn21 (stereo unspecified),-7%,-16%,20µM*,-7%,-6%,-1%
Cc1cccc(NC(=O)CN2C(=O)N/C(=C/c3ccc(-c4cccc(C(=O)O)c4C)o3)C2=O)c1,·,-36%,-1%,-1%[9.22 µM],-14%,-3%
COCCCNC(=O)/C=C/c1cccc(Cl)c1,28µM*,-11%,1%,4%,-1%,2%
O=C(c1ccncc1)N1CCC[C@@]2(CCN(Cc3ccncc3)C2)C1,-13%,-4%,22µM*,·,·,·
SMILES,HPGD block,HTT ATP protect,ALDH1A1 block,HttQ103 aggreg,CBFb RUNX1 block,KDM4E inh
Cn1c(C(C#N)C2=C(Cl)C(=O)N(c3ccccc3)C2=O)nc2ccccc21 (stereo unspecified),-23%,-20%,?,-7%,?,-22%
Cn1cc([N+](=O)[O-])c(C(=O)Nc2ccc(-c3nc4ccccc4o3)cc2)n1,·,?,·,7%[9.22 µM],10%,-3%
O=C(O)/C=C/C(=O)Nc1cccc(C(F)(F)F)c1,0%,3%[1.9 µM],20µM*,13%,0%,0%
CCOC(=O)C1CCCN(S(=O)(=O)c2cc(OCC(=O)NC3CCCCC3)c(C)cc2Cl)C1 (stereo unspecified),-5%,-6%,7.1µM*,21%[9.22 µM],6%,-1%
c1ccc(CSc2nnnn2-c2ccccc2)cc1,-20%,-17%,?,-5%,16%,2%
Cn1c2ccccc2c2n[nH]c(=O)nc21,·,-36%,-2%,-15%,-3%,3%
Nc1c(S(=O)(=O)c2ccccc2)c2nc3ccccc3nc2n1Cc1ccco1,?,-48%,?,-18%,4%,?
O=c1oc2ccccc2c(O)c1Cc1cc(Cl)c2cccnc2c1O,·,-55%[10 µM],?,-41%[9.22 µM],-5%,5µM*
CC(Sc1nc2cc([N+](=O)[O-])ccc2n1-c1cccc(C(F)(F)F)c1)C(=O)NC(N)=O (stereo unspecified),-2%,3%[10 µM],12%,24%,-6%,6%
CN1C(=O)SC(Nc2cccc3ccccc23)C1=O (stereo unspecified),-21%,10%[1.9 µM],28µM*,-9%,-9%,-14%
CCS(=O)(=O)c1ccc(O)c(NC(=O)Nc2ccccc2OC)c1,·,?,·,20%[9.22 µM],6%,-11%
CCCCCCSC1=C(C#N)C(c2ccc(C)o2)CC(=O)N1 (stereo unspecified),32µM*,3%,7.9µM*,-7%,4%,-12%
COc1ccc(CCN2C(=O)CC(NCCc3ccc(S(N)(=O)=O)cc3)C2=O)cc1OC (stereo unspecified),-2%,-13%,10µM*,-1%,5%,1%
O=C1c2ccccc2C(=O)N1CCCCN(C(=O)c1ccc(Cl)s1)c1ccc(Cl)cc1,-17%,8%[10 µM],4.5µM*,-31%,16%,-8%
COc1cccc(-n2nnc3c(=O)n(CC(=O)N4CCCc5ccccc54)cnc32)c1,22µM*,9%,?,28%,2%,8%
CCC(C)N(CC(=O)Nc1cccc(C)c1C)C(=O)CCl (stereo unspecified),·,-50%,-6%,?,-2%,-26%
CSc1nc(-c2ccccc2)nc(N2CCN(C)CC2)c1C(C)=O,-21%,-3%,-13%,14%,0%,4%
